Assay results taken from a collection of fitness landscapes (doi:10.1126/science.1257360).
Whole data set: some 140,000 sequences, median “enrichment ratio after two sorts for PhoP signalling” near 0, cut for the highest 2% near 11. The list comes from a sample in which the highest values are over-represented; it also holds similar and randomly drawn sequences.

B1: PhoQ; a variant is named by its letters at X, in order, P23837 (parent)
chain: MKKLLRLFFPLSLRVRFLLATAAVVLVLSLAYGMVALIGYSVSFDKTTFRLLRGESNLFYTLAKWENNKLHVELPENIDKQSPTMTLIYDENGQLLWAQRDVPWLMKMIQPDWLKSNGFHEIEADVNDTSLLLSGDHSIQQQLQEVREDDDDAEMTHSVAVNVYPATSRMPKLTIVVVDTIPVELKSSYMVWSWFIYVLSANLLLVIPLLWVAAWWSLRPIEALAKEVRELEEHNRELLNPATTRELTSLVRNLNRLLKSERERYDKYRTTLTDLTHSLKTPLXXLQXXLRSLRSEKMSVSDAEPVMLEQISRISQQIGYYLHRASMRGGTLLSRELHPVAPLLDNLTSALNKVYQRKGVNISLDISPEISFVGEQNDFVEVMGNVLDNACKYCLEFVEISARQTDEHLYIVVEDDGPGIPLSKREVIFDRGQRVDTLRPGQGVGLAVAREITEQYEGKIVAGESMLGGARMEVIFGRQHSAPKDE

Variants of: B1
Test: enrichment ratio after two sorts for PhoP signalling (ratio (wild type AVST 3.29)); higher = more functional
Conditions: with PhoP (E. coli)

| Variant | enrichment ratio |
| --- | --- |
| RFHY | ≤ 0.25 |
| MMCI | ≤ 0.25 |
| SCAE | 8.81 |
| QQYN | ≤ 0.25 |
| FFYM | ≤ 0.25 |
| TKYM | 25.3 |
| QTYM | 0.346 |
| QGYM | 23.9 |
| QQYM | 47.2 |
| NGYM | ≤ 0.25 |
| TKYN | ≤ 0.25 |
| TGYM | 26.5 |
| RGYM | ≤ 0.25 |
| QQYI | ≤ 0.25 |
| MKYM | 6.46 |
| LYSK | ≤ 0.25 |
| DGPS | ≤ 0.25 |
| NVIN | ≤ 0.25 |
| YLDS | ≤ 0.25 |
| TVAW | 2.61 |
| SNQY | 2.66 |
| VDNL | ≤ 0.25 |
| REKA | ≤ 0.25 |
| STYM | 0.458 |
| QEFM | 18.2 |
| QKFM | ≤ 0.25 |

| Variant | enrichment ratio |
| --- | --- |
| QEYM | 24.7 |
| QDYM | ≤ 0.25 |
| QRFM | ≤ 0.25 |
| GMSV | 6.09 |
| MLVP | ≤ 0.25 |
| NCCG | ≤ 0.25 |
| TQWH | 21.9 |
| HPWH | ≤ 0.25 |
| HRWH | ≤ 0.25 |
| KCWH | ≤ 0.25 |
| KSWH | ≤ 0.25 |
| KAWH | ≤ 0.25 |
| NEWH | ≤ 0.25 |
| TEWH | 35.2 |
| NAWH | ≤ 0.25 |
| NVWH | ≤ 0.25 |
| QAWH | 31.4 |
| TGWH | 19.8 |
| KQNP | ≤ 0.25 |
| RGWC | ≤ 0.25 |
| PCRT | ≤ 0.25 |
| DAYY | ≤ 0.25 |
| HSCT | ≤ 0.25 |
| VRFP | ≤ 0.25 |
| DLDP | ≤ 0.25 |
| DHCF | ≤ 0.25 |

| Variant | enrichment ratio |
| --- | --- |
| MCIR | ≤ 0.25 |
| TEFT | 5.71 |
| TELA | 16.8 |
| MELD | ≤ 0.25 |
| TEVT | 3.71 |
| TEYI | 8.43 |
| NELD | ≤ 0.25 |
| TEAT | 17 |
| TEET | ≤ 0.25 |
| TELT | 14.5 |
| TELD | 13.4 |
| TEWI | 4.93 |
| TENT | 3.14 |
| NHGP | ≤ 0.25 |
| KQPT | ≤ 0.25 |
| KTHI | ≤ 0.25 |
| QTDQ | ≤ 0.25 |
| GRFL | ≤ 0.25 |
| AWWN | ≤ 0.25 |
| HNIY | ≤ 0.25 |
| YESG | 0.306 |
| NELY | ≤ 0.25 |
| TELN | 21.6 |
| HPLH | ≤ 0.25 |
| NELH | 2.12 |
| HPLN | ≤ 0.25 |

| Variant | enrichment ratio |
| --- | --- |
| TELC | 11.4 |
| TELH | 11.2 |
| NELC | 5.14 |
| QELC | ≤ 0.25 |
| DELY | ≤ 0.25 |
| TEYN | 3.14 |
| TELY | 15.5 |
| KTRY | ≤ 0.25 |
| PMLD | ≤ 0.25 |
| APTN | ≤ 0.25 |
| QEAD | ≤ 0.25 |
| QRGT | ≤ 0.25 |
| MEAS | 3.94 |
| MEAF | ≤ 0.25 |
| QEGT | 24.3 |
| QEAS | 10.1 |
| TEAA | 2.61 |
| TEAS | 16.2 |
| QEAF | ≤ 0.25 |
| TEAD | 16.8 |
| TEAF | 13.8 |
| QGGT | 8.36 |
| EISC | ≤ 0.25 |
| KVKA | ≤ 0.25 |
| EFER | ≤ 0.25 |
| EFNA | ≤ 0.25 |

| Variant | enrichment ratio |
| --- | --- |
| IKFE | ≤ 0.25 |
| PTLL | ≤ 0.25 |
| SHIM | 2.2 |
| PILC | ≤ 0.25 |
| TELL | 16.9 |
| NELL | ≤ 0.25 |
| NELF | ≤ 0.25 |
| TELW | ≤ 0.25 |
| TELP | ≤ 0.25 |
| CDYS | ≤ 0.25 |
| YTYS | ≤ 0.25 |
| MELF | 0.528 |
| TELF | 12.2 |
| MELL | 3.52 |
| TELS | 12.5 |
| TEYS | 11.9 |
| PWMG | ≤ 0.25 |
| ETEG | ≤ 0.25 |
| ASGY | 3.18 |
| YDLK | ≤ 0.25 |
| MDNI | ≤ 0.25 |
| IQKP | ≤ 0.25 |
| VRDA | ≤ 0.25 |
| WIHY | ≤ 0.25 |
| FACS | ≤ 0.25 |
| ESAP | ≤ 0.25 |

| Variant | enrichment ratio |
| --- | --- |
| RPEH | ≤ 0.25 |
| QELI | ≤ 0.25 |
| TELI | 19.5 |
| MELI | 6.46 |
| NHGT | ≤ 0.25 |
| TEGT | 22.6 |
| THGT | ≤ 0.25 |
| ADTR | ≤ 0.25 |
| QRFP | ≤ 0.25 |
| VSPY | ≤ 0.25 |
| WIWC | ≤ 0.25 |
| LCWC | ≤ 0.25 |
| QRWC | ≤ 0.25 |
| MMWC | ≤ 0.25 |
| YAWC | ≤ 0.25 |
| KAWC | ≤ 0.25 |
| TGWC | 13.8 |
| QPWC | ≤ 0.25 |
| TAWC | 11.3 |
| KSWC | ≤ 0.25 |
| QFWC | 17.1 |
| TSWC | 17.5 |
| NPNK | ≤ 0.25 |
